30 compounds from ChEMBL document CHEMBL1157539, “Thousands of chemical starting points for antimalarial lead identification” (Nature, 2010) can be followed below.

Type in all cases: functional
Experiment [1] relates to Plasmodium falciparum. The experiment is described as follows: GSK_TCMDC: Inhibition of Plasmodium falciparum 3D7 in whole red blood cells, using parasite LDH activity as an index of growth. Test compounds present at 2uM.
Experiment [2] concerns Plasmodium falciparum. The experiment is described as follows: GSK_TCMDC: Inhibition of Plasmodium falciparum Dd2 in whole red blood cells, using parasite LDH activity as an index of growth. Test compounds present at 2uM.
In experiment [3] the test system is HepG2. The experiment is described as follows: GSK_TCMDC: Percent inhibition of human HepG2 cell line. Test compounds present at 10uM.

Each structure is given as a SMILES string.

Regarding `CC1(C)N=C(N)N=C(N)N1c1cccc(C(F)(F)F)c1.Cl`, the Inhibition in experiment [1] is 95%; in experiment [2], 68%; in experiment [3], 60%.
The matching figures for `O=S(=O)(c1ccc(Cl)cc1Cl)N1CCCCC(c2ccc(C(F)(F)F)cc2)=N1`: 100%, 99% and 10%.
Consider `O=C(Nc1cccc(C(F)(F)F)c1)Nc1nc2ccc([N+](=O)[O-])cc2s1`, for which the Inhibition in experiment [1] is 100%; in experiment [2], 76%; in experiment [3] it was 81%.
For the compound `O=C(/C=C/c1ccc(Cl)c(Cl)c1)NCCCCCN1CCC(C(=O)Nc2ccc3c(c2)OCO3)CC1`, the Inhibition is 92% in experiment [1], 0% in experiment [2] and 18% in experiment [3].
The matching figures for `CCCCOP(=O)(OCCCC)C(=Cc1ccc(O)c2ccccc12)P(=O)(OCCCC)OCCCC`: 84%, 64% and 1%.
In the case of `C#CC(C)(CO)N1CCCC1` (stereo not given), the figures for the Inhibition in experiment [1], in experiment [2] and in experiment [3] were 95%, 1% and 10%, respectively.
For the compound `COc1ccc2nccc([C@@H](O)CN3CCC(NC(=O)c4ccc(-c5ccccc5)s4)CC3)c2c1`, the Inhibition in experiment [1] worked out at 100%; in experiment [2], 81%; in experiment [3], 10%.
For `COc1ccccc1N1CCN(Cc2cc(C(C)C)c(C)cc2O)CC1` the same measures were 97%, 98% and 7%.
In the case of `COc1ccc(N2CCN(CCCNC(=O)c3ccc(NC(=O)c4cc(Cl)cc(Cl)c4)cc3)CC2)c(OC)c1`, the Inhibition was found to be 100% in experiment [1], 79% in experiment [2] and 21% in experiment [3].
For `Cl.O=C1CSc2ccc(CNC3CCN(CCc4c(Cl)cnc5ccc(Cl)cc45)CC3)nc2N1` the same measures were 100%, 92% and 25%.
The matching figures for `CN(C)CCN(C)Cc1ccc(-c2ccc3c(Nc4ccc(F)cc4Cl)ccnc3c2)o1`: 100%, 100% and 31%.
As to `COc1cc(CNCCCCCCNCc2cc(OC)c(OC)c3ccccc23)c2ccccc2c1OC.CS(=O)(=O)O`, the Inhibition in experiment [1], in experiment [2] and in experiment [3] was 100% each time.
On to `O=C(NCCN1CCOCC1)c1ccc(O)c(-c2cccc(C(F)(F)F)c2)c1`, for which the Inhibition in experiment [1] came out at 95%; in experiment [2], 48%; in experiment [3], 0%.
As for `CN(c1ccc(NC(=O)Nc2cccc(Cl)c2)cc1)c1ccnc(N)n1.Cl`, the Inhibition was 100% in experiment [1], 40% in experiment [2] and 75% in experiment [3].
In the case of `c1ccc(-c2cccnn2)cc1`, the Inhibition in experiment [1] was found to be 98%; in experiment [2], 6%; in experiment [3], 0%.
For `CN1CCN(c2cccc(Nc3nccc(NCC(O)c4ccccc4)n3)c2)CC1` (stereo not given) the same measures were 100%, 4% and 30%.
The matching figures for `O=C(Nc1ccc(Cl)cc1)c1cccc2nc(C(F)(F)F)[nH]c12`: 93%, 98% and 84%.
As for `CN(Cc1cccc(C#N)c1)C1CCN(c2cc(NC(=O)c3ccc(F)cc3)ccn2)CC1.O=C(O)C(F)(F)F`, the Inhibition is reported as 97% in experiment [1], 23% in experiment [2] and 4% in experiment [3].
For `CN(C)c1ccc(Br)c(Br)c1` the same measures were 86%, 0% and 17%.
For the compound `CCN1CCN(C(=O)NC(C(=O)N2CCCC(COc3ccc(Cc4ccccc4)cc3)C2)c2cccs2)C(=O)C1=O` (stereo not given), the Inhibition in experiment [1] is given as 95%; in experiment [2], 87%; in experiment [3] it was 12%.
For `Cc1ccc(NC(=O)c2ccc(CN3CCCN(CCC(C)C)CC3)cc2)cc1C.O=C(O)C(F)(F)F` the same measures were 92%, 17% and 25%.
The matching figures for `Cc1cc2nc(N=C3NC4(c5ccccn5)NC(=Nc5nc6cc(C)c(C)cc6[nH]5)NC4(c4ccccn4)N3)[nH]c2cc1C.O=C(O)C(F)(F)F` (stereo not given): 87%, 62% and 3%.
For `CCNc1cc(C(=O)N[C@@H](Cc2ccccc2)[C@H](O)CNC2CCC(C)(C)CC2)cc(N2CCCCS2(=O)=O)c1.Cl` the same measures were 98%, 71% and 1%.
For the compound `Cc1cccc2nc(-c3cccc(-c4cccc(NC(=O)c5cccnc5Cl)c4)c3)[nH]c12`, the Inhibition was 97% in experiment [1], 32% in experiment [2] and 0% in experiment [3].
`CCCCc1cc(NCC)nc(Nc2ccc(OC)cc2)n1`: the Inhibition in experiment [1] came out at 85%; in experiment [2] it was 32%; in experiment [3], 30%.
For `COc1cccc(C(=O)N2CCOC(CCN3CCC(c4ccccc4)CC3)(c3ccc(Cl)c(Cl)c3)C2)c1` (stereo not given) the same measures were 87%, 63% and 38%.
The matching figures for `Cc1nc(-c2nc(N3CCOCC3)ncc2-c2ccsc2)sc1C`: 89%, 75% and 5%.
For `O=C(NCCCN1CCN(c2cccc(Cl)c2)CC1)c1ccc(-c2nc3cc(Cl)c(Cl)cc3[nH]2)c(F)c1` the same measures were 100%, 72% and 3%.
Take `NS(=O)(=O)c1cccc(Nc2nccc(-c3c(-c4cccc(NC(=O)c5c(F)cccc5F)c4)nn4ccccc34)n2)c1`: the Inhibition stood at 98% in experiment [1], 97% in experiment [2] and 81% in experiment [3].
Turning to `COc1cc(OC)cc(C(=O)Nc2ccc(Nc3nc(C)cc(N(C)C)n3)cc2)c1`, the Inhibition stood at 100% in experiment [1], 90% in experiment [2] and 11% in experiment [3].

As a reminder, the Inhibition is the percentage by which the read-out fell short of the control. Lower therefore signals little suppression.
